Records with an inconclusive call do not appear. The call rests on the fitted dose curve; in most records, active means well fitted curve in either direction with a large enough effect (not every such curve was filed as active); inconclusive means small, poorly fitted or top-dose-only effect, or another doubt; inactive means flat fitted curve, though single readings scatter.
What follows are molecules tested against Mitogen-activated protein kinase 10 (Mus musculus) (UniProt Q61831) (assay: JNK3 AlphaScreen Assay (AID 530;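 further: kinase came from lysate of stimulated human HepG2 cells; signal reports phosphorylation of biotinylated GST-cJun 1-79 at Ser73 with 10 µM ATP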)). Details: JNK3 lysate, c-Jun phosphorylation; series mostly up to 57.1 µM; activity change, negative = inhibition: at the top concentration.
Outline: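 Kinase buffer: 20 mM Tris-HCl pH 7.6, 10 mM MgCl2, 1 mM DTT, 0.1 mM Na3VO4, 0.01% Tween-20; ATP 10 uM. Substrate biotin-GST-cJun(1-79), enzyme from activated HepG2 lysates. Detection by Ser73 phospho-antibody AlphaScreen.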
On the % scale 0 is the no-effect control and ±100 the full control effect.

Activity change, negative = inhibition, inactive:
FC(F)(F)c1ccccc1-c1nccc(NCc2cccs2)n1 6.25%
CN1CCN(c2ncc3ncc(=O)n(C[C@H]4CCCO4)c3n2)CC1 -6.3%
COCCn1c(=O)c(-c2cccc(C#N)c2)nc2cnc(Oc3ccccc3)nc21 -6.11%
CS(=O)(=O)Nc1cccc(-c2ccc3ncnc(Nc4ccccc4)c3c2)c1 8.52%
FC(F)(F)c1ccccc1-c1nc(NCc2cccs2)c2ccccc2n1 13%
c1ccc(CNc2ncnc3ccc(-c4cccnc4)cc23)cc1 -11.4%
COCCn1c(=O)cnc2cnc(Nc3cccc(OC)c3)nc21 -25%
COCCn1c(=O)cnc2cnc(Nc3ccccc3)nc21 -16.3%
CN1CCN(c2ncc3nc(-c4cc(F)cc(F)c4)c(=O)n(CCc4ccccc4)c3n2)CC1 19.7%
O=c1c(-c2ccc(F)cc2)nc2cnc(N3CCNCC3)nc2n1C1CC1 7.26%
COCCNc1ncnc2ccc(-c3cccc(OC)c3)cc12 -10.9%
O=c1c(-c2ccc(Cl)cc2)nc2cnc(N3CCOCC3)nc2n1-c1ccccc1 17.7%
CN(C)c1ncc2nc(-c3ccc(F)cc3)c(=O)n(Cc3ccc(F)cc3)c2n1 5%
COc1ccc(-c2nc3cnc(Oc4ccccc4)nc3n(CCC#N)c2=O)cc1 36%
COc1cccc(Nc2ncc3nc(CCc4ccccc4)c(=O)n(C)c3n2)c1 1.91%
Cc1nc2cncnc2n(C2CC2)c1=O 0.115%
Cn1c(=O)c(-c2ccc(Cl)cc2)nc2cnc(N3CCOCC3)nc21 7.31%
COc1ccc(Oc2ncc3nc(-c4ccc(Cl)cc4)c(=O)n(C[C@H]4CCCO4)c3n2)cc1 -2.5%

From PubChem BioAssay (NCATS)
